Measurements: PubChem BioAssay AID651956 (Broad Institute, 2012)
Measured potencies and affinities stand elsewhere. Results filed as inconclusive are left out. The source made the active and inactive calls.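 The calls were made as follows: active = in every test run, a fitted half-maximal concentration for signal decrease at or below twice the highest tested concentration; inconclusive = runs disagree, flat 30 to 70% decrease, or poor fit; inactive = the rest.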

Assay: activation of miR-122 Renilla sensor silencing – cell-based, Huh7 psiCHECK-miR122, Renilla luciferase, cherry-picked, dose response (AID 651956);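 also: Renilla luciferase from a miR-122 sensor reporter so lower signal means miR-122 activation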
Conditions: Huh7 psiCHECK-miR122 Renilla luciferase reporter, 48 h; series mostly up to 35 µM

For CN1C(=O)c2cc(NC(=O)c3cccs3)ccc2OC[C@@H]2O[C@@H](CC(=O)O)CC[C@@H]21, the outcome was “inactive”.

In the case of Cc1cc(C(F)F)n2ncc(C(=O)NCCc3ccccc3Cl)c2n1, the outcome is reported as “inactive”.

For C/C=C/c1ccc([C@@H]2[C@@H](CNC(=O)c3ccncc3)N(C(=O)CC)[C@H]2CO)cc1, the outcome was “inactive”.

In the case of N#Cc1ccc(C(=O)Nc2ccc(N3CCN(C(=O)c4ccco4)CC3)cc2)c(F)c1, the outcome is reported as “inactive”.

For O=C(COC(=O)c1ccccc1)Nc1cc(Cl)ccc1Oc1ccccc1, the outcome was “inactive”.

For COCCNC(=O)C[C@H]1CC[C@@H]2[C@H](COc3ccc(NC(=O)c4cnccn4)cc3C(=O)N2C)O1, the outcome was “inactive”.

With COCCNC(=O)C[C@H]1CC[C@@H]2[C@@H](COc3ccc(NS(=O)(=O)c4ccc(Cl)cc4)cc3C(=O)N2C)O1 the outcome was “inactive”.

In the case of NS(=O)(=O)c1ccc(Nc2nc(-c3cccnc3)cs2)cc1, the outcome is reported as “inactive”.

With COCC(=O)Nc1ccc2c(c1)C(=O)N(C)[C@@H]1CC[C@H](CC(=O)N3CCc4ccccc4C3)O[C@H]1CO2 the outcome was “inactive”.

For COCC(=O)Nc1ccc2c(c1)C(=O)N(C)[C@@H]1CC[C@H](CC(=O)Nc3cn(C)nc3C)O[C@H]1CO2, the outcome was “inactive”.

In the case of O=C(Cn1c(=O)c2ccccc2n(CC(=O)N2CCCCC2)c1=O)N1CCCCC1, the outcome is reported as “inactive”.

In the case of COCC(=O)N(C[C@@H]1N[C@H](CO)[C@H]1c1ccc(-c2cccnc2)cc1)C(C)C, the outcome is reported as “inactive”.

With COCCNC(=O)C[C@H]1CC[C@@H]2[C@H](COc3ccc(NC(=O)C4CCOCC4)cc3C(=O)N2C)O1 the outcome was “inactive”.

In the case of COC(=O)C[C@H]1CC[C@H]2[C@H](COc3ccc(NC(=O)c4cccc(F)c4)cc3C(=O)N2C)O1, the outcome is reported as “inactive”.

For CN1C(=O)c2cc(NC(=O)c3ccccc3F)ccc2OC[C@H]2O[C@@H](CC(=O)NCc3ccc4c(c3)OCO4)CC[C@@H]21, the outcome was “inactive”.

In the case of O=c1c2cc(N3CCOCC3)ccc2[nH]c(=S)n1CCCN1CCCC1, the outcome is reported as “inactive”.

In the case of CN(C)CCCN(C(=O)CCc1ccccc1)c1nc2ccc(Br)cc2s1, the outcome is reported as “inactive”.

For Cc1noc(C)c1NC(=O)Nc1ccc2c(c1)C(=O)N(C)[C@@H]1CC[C@H](CC(=O)N[C@H]3CCN(Cc4ccccc4)C3)O[C@H]1CO2, the outcome was “inactive”.

With Cc1cccc(NC(=O)C[C@H]2CC[C@H]3[C@@H](COc4ccc(NC(=O)NC(C)C)cc4C(=O)N3C)O2)c1 the outcome was “inactive”.

For CC(=O)N(C[C@@H]1N[C@@H](CO)[C@H]1c1ccc(-c2ccccc2)cc1)C(C)C, the outcome was “inactive”.

For COc1ccccc1C#Cc1ccc2c(c1)O[C@H](CN(C)Cc1cccnc1)[C@H](C)CN([C@@H](C)CO)S2(=O)=O, the outcome was “inactive”.

For CCNC(=O)C[C@H]1CC[C@H]2[C@H](COc3ccc(NC(=O)Nc4cccc(OC)c4)cc3C(=O)N2C)O1, the outcome was “inactive”.

For CC1(C)CC(=O)c2cnc(NC(=O)c3ccco3)nc2C1, the outcome was “inactive”.

In the case of COc1cccc(C(=O)Nc2ccc3c(c2)C(=O)N(C)[C@H]2CC[C@H](CC(=O)NCc4ccc(F)cc4)O[C@H]2CO3)c1, the outcome is reported as “inactive”.

With CCCNC(=O)N1[C@H](CNC(C)=O)[C@H](c2ccc(C3=CCCC3)cc2)[C@@H]1CO the outcome was “inactive”.

For CC(C)CC#Cc1ccc2c(c1)O[C@H](CN(C)C(=O)c1cnccn1)[C@H](C)CN([C@H](C)CO)S2(=O)=O, the outcome was “inactive”.

With CNC(=O)C[C@@H]1CC[C@@H]2[C@@H](COc3ccc(NC(=O)c4ccccc4F)cc3C(=O)N2C)O1 the outcome was “inactive”.

For C[C@H](CO)N1C[C@H](C)[C@@H](CN(C)Cc2ccc(C(F)(F)F)cc2)Oc2ccc(NS(=O)(=O)c3ccc(Cl)cc3)cc2CC1=O, the outcome was “inactive”.

For COc1ccc(CNC(=O)NCCc2c[nH]c3ccccc23)cc1, the outcome was “inactive”.

In the case of COC(=O)C[C@@H]1CC[C@@H]2[C@H](COc3ccc(NC(=O)c4ccc(F)c(F)c4)cc3C(=O)N2C)O1, the outcome is reported as “inactive”.

In the case of O=C(N[C@H]1CC[C@H](CCn2cc(C3(O)CCCC3)nn2)O[C@H]1CO)c1ccccc1F, the outcome is reported as “inactive”.

In the case of CCCC(=O)Nc1ccc2c(c1)C(=O)N(C)[C@@H]1CC[C@H](CC(=O)Nc3cn(C)nc3C)O[C@@H]1CO2, the outcome is reported as “inactive”.

For C/C=C/c1ccc([C@@H]2[C@@H](CN(C)C(=O)CC)N(C(=O)NC(C)C)[C@H]2CO)cc1, the outcome was “inactive”.

With COc1ccc2c(c1)C(C)=CC(C)(C)N2C(=O)CNCc1ccc2c(c1)OCO2 the outcome was “inactive”.

In the case of COC(=O)C[C@@H]1CC[C@H]2[C@@H](COc3ccc(NC(=O)c4ccc(F)c(F)c4)cc3C(=O)N2C)O1, the outcome is reported as “inactive”.

With CCCNC(=O)C[C@@H]1CC[C@@H]2[C@@H](COc3ccc(NC(=O)Nc4ccccc4F)cc3C(=O)N2C)O1 the outcome was “inactive”.

In the case of c1ccc(CCCNCCCn2cnc3c(OCc4ccccc4)ncnc32)cc1, the outcome is reported as “inactive”.

For COCC(=O)Nc1ccc2c(c1)C(=O)N(C)[C@@H]1CC[C@@H](CC(=O)NC3CCCC3)O[C@H]1CO2, the outcome was “inactive”.

In the case of CN1C(=O)c2cc(NC(=O)c3cccs3)ccc2OC[C@@H]2O[C@@H](CC(=O)N3CCOCC3)CC[C@H]21, the outcome is reported as “inactive”.
